The source of these data is publication PMC4552634, “A New Set of Chemical Starting Points with Plasmodium falciparum Transmission-Blocking Potential for Antimalarial Drug Discovery” (PLoS ONE, 2015).

For orientation: % Inhibition means the relative decrease from the control value, in per cent.

The whole screen tested about 13,000 compounds, of which about 3,200 (25%) showed an effect of 50% or more. This is one part of the list.

The test relates to P. falciparum stage V gametocytes. The arrangement: BacTiter-Glo ATP luminescence viability of purified stage V gametocytes in 384-well plates, per cent inhibition versus DMSO. As to conditions: 48 h, 5 µM; inhibitor.
Take `Cc1cc(NS(=O)(=O)c2cccc(C(C)N3CCC(N4CCCC4)CC3)c2)ccc1C(C)C` (centres unmarked) [TCMDC-133708]: the “% Inhibition” value is on record as 8.518%.

For `COc1ccccc1N1CCN(C(C(=O)NCc2cccc(F)c2)c2ccc(C)cc2)CC1` (centres unmarked) [TCMDC-135502], the “% Inhibition” value is on record as 14.65%.

In the case of `Cc1ccc(CNC(=O)c2ccc(CN3CCCN(Cc4ccsc4)CC3)cc2)cc1` [TCMDC-136451], the “% Inhibition” value is given as 11.88%.

Regarding `CCN1CCCC(CNC(=O)/C(=C/C=C/c2cc3cc(Cl)c(Cl)cc3[nH]2)OC)C1` (centres unmarked) [TCMDC-139380], the “% Inhibition” value is -27.83%.

As to `COc1cc(CNCCCNc2nc3ccsc3c(=O)[nH]2)c2[nH]cc(Cl)c2c1` [TCMDC-140349], the “% Inhibition” value was -35.52%.

In the case of `CCCCCCN1CCC(NCc2ccc(CN(C)C)cc2)CC1` [TCMDC-141662], the “% Inhibition” value was 16.26%.

In the case of `Cc1cc(C)cc(Oc2c(C(F)(F)F)oc3c(CN4CC(C)OC(C)C4)c(O)ccc3c2=O)c1` (centres unmarked) [TCMDC-125695], the “% Inhibition” value is -2.168%.

Turning to `COc1c(C2CCN(CCCCNC(=O)c3ccc(-c4ccc(Cl)cc4)cc3)CC2)ccc2c1C(C)(C)CCC2(C)C` [TCMDC-135482], the “% Inhibition” value is 91.33%.

On to `CCNc1cc(C(=O)N[C@@H](Cc2ccccc2)[C@H](O)CNCCC(C)(C)C)c(F)c(N2CCCCS2(=O)=O)c1` [TCMDC-135165], for which the “% Inhibition” value came to 62.14%.

For `COc1ccccc1NC(=O)Nc1ccc(-c2cccc(-c3nc4ccccc4[nH]3)c2)cc1` [TCMDC-133206], the “% Inhibition” value was determined as 15.44%.

Consider `CCCc1cc(OCCCOc2ccccc2)ccc1OCCCON1C(N)=NC(N)=NC1(C)C` [TCMDC-131328], for which the “% Inhibition” value was 103.6%.

In the case of `O=C(Cc1c[nH]cn1)Nc1ccc(-c2ccc(-c3nc4ccccc4[nH]3)s2)cc1` [TCMDC-136939], the “% Inhibition” value was -25.08%.

On to `Cc1cc(OC(C)C(=O)N2CCc3ccccc32)ccc1Cl` (centres unmarked) [TCMDC-123696], for which the “% Inhibition” value was found to be 25.65%.

Turning to `Cc1cccc2nc(-c3ccc(-c4ccc(CNCCNC(=O)c5ccnn5C)cc4)s3)[nH]c12.O=C(O)C(F)(F)F` [TCMDC-133009], the “% Inhibition” value was 4.683%.

Take `CN1CCN(Cc2cc3cc(NC(=O)/C=C/c4cccc(Cl)c4)ccc3s2)CC1` [TCMDC-135630]: the “% Inhibition” value came to -63.97%.

For the compound `O=C(Nc1cccc(CN2CCN(Cc3ccc(O)cc3)CC2)c1)c1ccc(Cl)c(Cl)c1` [TCMDC-134619], the “% Inhibition” value is given as -11.77%.

Consider `COc1cc2ncnc(Nc3ccc(OC(F)(F)c4ccccc4)cc3)c2cc1OC` [TCMDC-131925], for which the “% Inhibition” value worked out at 12%.

Turning to `CN(Cc1ccccc1)C1CCN(CCc2c[nH]c3ccc(F)cc23)CC1` [TCMDC-131970], the “% Inhibition” value is 10.21%.

Regarding `COc1ccc(-c2cccc(NC(=O)c3ccc(C#N)cc3)c2)cc1CN(C)CCN(C)C` [TCMDC-133341], the “% Inhibition” value worked out at 14.59%.

Consider `CCc1c[nH]c2c(N(c3ccccc3)S(C)(=O)=O)cc(C(=O)N[C@@H](Cc3ccccc3)[C@H](O)CNCc3cccc(C(F)(F)F)c3)cc12` [TCMDC-135318], for which the “% Inhibition” value stood at 91.8%.

In the case of `CCOC(=O)c1ccc(NC(=O)c2ccccc2C(=O)O)cc1` [TCMDC-125804], the “% Inhibition” value was 12.67%.

As for `Fc1ccc2[nH]c(-c3ccc(-c4ccc(CNCCc5ccncc5)cc4)cc3)nc2c1.O=C(O)C(F)(F)F` [TCMDC-132851], the “% Inhibition” value was -25.93%.

`COc1cc(OC)nc(-c2cccc(NC(=O)c3ccc4c(=O)n(CCN5CCCCC5)cnc4c3)c2)n1` [TCMDC-132360]: the “% Inhibition” value was -43.17%.

As for `O=C(C=Cc1cn(-c2ccccc2)nc1-c1ccccc1)N1CCN(c2ccncc2)CC1` [TCMDC-125256], the “% Inhibition” value was found to be 13.7%.

As to `CCCCCCNC(=O)C(N)CCCC(N)C(=O)NCCCCCC` (centres unmarked) [TCMDC-131401], the “% Inhibition” value was 16.24%.

Consider `Cc1cc(N)c2cc(NC(=O)c3cccc(C(=O)Nc4ccc5nc(C)cc(N)c5c4)c3)ccc2n1` [TCMDC-139410], for which the “% Inhibition” value is 73.19%.

Regarding `NC1CCN(Cc2ccc(-c3ccc(-c4nc5ccccc5[nH]4)cc3)cc2)C1.O=C(O)C(F)(F)F` (centres unmarked) [TCMDC-133868], the “% Inhibition” value stood at 102.2%.

Consider `Cc1c(CNCCCNc2nc3ccccc3[nH]2)[nH]c2cc(Cl)cc(Cl)c12` [TCMDC-139964], for which the “% Inhibition” value is given as 2.559%.

For `COc1ccc2nccc(N3CCC(O)(CCNCc4ccc5c(n4)NC(=O)CS5)CC3)c2n1` [TCMDC-134553], the “% Inhibition” value was found to be -13.65%.

Regarding `COc1ccc(CCC(C)N2CC(N)C(c3cn(C)c4cnccc34)C2)cc1` (stereo not drawn) [TCMDC-124826], the “% Inhibition” value is 30.72%.

Turning to `CN(C)CCOc1ccc(N2CCN(CCCCNC(=O)c3ccc(NC(=O)c4ccc(Cl)cc4)cc3)CC2)cc1` [TCMDC-138289], the “% Inhibition” value was determined as 85.59%.

`Oc1ccc(CCCNc2nc(NCc3cccc4ccccc34)nc(N3CCCNCC3)n2)cc1` [TCMDC-133445]: the “% Inhibition” value is recorded as -39.91%.

As for `COc1cccc(C(O)CNc2ccnc(Nc3cccc(-c4csc(C)n4)c3)n2)c1` (stereo not drawn) [TCMDC-136574], the “% Inhibition” value came out at 8.83%.

As for `O=S(=O)(c1cccc(Cl)c1F)N(CCC(O)(C(F)(F)F)C(F)(F)F)Cc1cccc(O)c1` [TCMDC-133479], the “% Inhibition” value was determined as 57.98%.

Take `N=C(N)NCCCN(Cc1ccccc1)c1ccc(Cl)cc1` [TCMDC-131839]: the “% Inhibition” value is reported as 47.9%.

As to `O=C(NCCCCN1CCC(c2ccc3c(c2OCCN2CCCC2)CCCC3)CC1)c1ccc(-c2ccc(C(F)(F)F)cc2)cc1` [TCMDC-138768], the “% Inhibition” value came out at 107.4%.

Regarding `Cc1ccc2[nH]c(-c3ccccc3N)cc2c1` [TCMDC-131289], the “% Inhibition” value is -61.86%.

On to `O=C(/C=C/c1ccc(Cl)cc1)NCCCCCN1CCCC(C(=O)Nc2ccc(F)c(Cl)c2)C1` (stereo not drawn) [TCMDC-136113], for which the “% Inhibition” value was 4.941%.

Turning to `CCN(CC)CCN(Cc1ccc(-c2ccc(C(F)(F)F)cc2)cc1)C(=O)Cn1c(CCc2cc(F)cc(F)c2F)nc(=O)c2ccccc21` [TCMDC-140955], the “% Inhibition” value was 88.67%.

As to `N#Cc1cccc(C(=O)Nc2cccc(-c3ccc(C(=O)NCCCN4CCOCC4)cc3)c2)c1` [TCMDC-133694], the “% Inhibition” value amounted to -17.34%.

In the case of `CN(C)C(=S)NN=Cc1cccc(O)c1O` [TCMDC-137879], the “% Inhibition” value is listed as 23.09%.

Turning to `COc1ccc(C(=O)C2CC2CN2CC=C(c3c[nH]c4ccc(OC)nc34)CC2)cc1` (centres unmarked) [TCMDC-136873], the “% Inhibition” value was 84.74%.

On to `CC(Cc1ccc(NC(=O)c2ccc(CNCCc3ccccc3)cc2)cc1)NCCc1cccc(Cl)c1` (centres unmarked) [TCMDC-139867], for which the “% Inhibition” value stood at 108.4%.

`O=C(Nc1cccc2ccccc12)N1CCc2cc3nccc(N4CCN5CCC[C@H]5C4)c3cc21` [TCMDC-140051]: the “% Inhibition” value amounted to -22.56%.

As to `Cn1nc(-c2ccc(S(=O)(=O)N3CCC(CN4CCC(c5c[nH]c6ccccc56)CC4)CC3)s2)cc1C(F)(F)F` [TCMDC-140171], the “% Inhibition” value is 114.8%.

For `COc1ccc2ncc(F)c([C@@H](O)CN3CCC(NCc4cc5c(cn4)OCCO5)CC3)c2c1` [TCMDC-135379], the “% Inhibition” value came out at 9.097%.

For the compound `Oc1ccc2[nH]c(-c3cccc(F)c3)nc2c1CN1CCCC1` [TCMDC-136531], the “% Inhibition” value came to -40.99%.
